Experimental data published in PubChem BioAssay AID624296 (National Center for Advancing Translational Sciences (NCATS), 2012).
The whole screen tested about 350,000 compounds, of which about 9,900 (2.8%) were called active. About 15% were inconclusive and are not listed. Only a selection was taken, and actives are over-represented in it overall. Values without a mark were called inactive. The call rests on the fitted dose curve; in most records, active means well fitted activation curve with a large enough effect; inconclusive means small, poorly fitted or top-dose-only effect; inactive means no such curve, though single readings can be large or run the other way.
Potency means the concentration at half of the fitted maximal effect.

Assay: A quantitative high throughput screen for small molecules that induce DNA re-replication in MCF 10a normal breast cells. Further: nearly all actives have a fitted effect of over 50% in size. On activity, positive = re-replication: % of control where 0% means no effect.
Conditions: MCF 10A DNA re-replication, Hoechst nuclear intensity, 48 h; series mostly up to 46.1 µM; activity, positive = re-replication: at the top concentration
With `CC(=O)c1c(C)[nH]c(C(=O)COC(=O)c2cccs2)c1C` the “activity, positive = re-replication” value was 0.382%. In the case of `CS(=O)(=O)Nc1ccc(C2=NN(S(C)(=O)=O)C(c3cccs3)C2)cc1` (stereo not given), the “activity, positive = re-replication” value is reported as 1.04%. With `O=C(Nc1cccc(-c2nc3ccccc3[nH]2)c1)c1ccc(C(=O)Nc2cccc(-c3nc4ccccc4[nH]3)c2)cc1` the “activity, positive = re-replication” value was 1.27%. For `O=C(O)C1C2C=CC(O2)C1C(=O)Nc1ccccn1` (stereo not given), the “activity, positive = re-replication” value was -41%. With `Cc1cc(C(=O)NC2CC(C)(C)Cc3c2cnn3-c2ccccc2)n[nH]1` (stereo not given) the “activity, positive = re-replication” value was 1.73%. For `O=C(COC(=O)c1ccncc1)Nc1ccc2c(c1)OCO2`, the “activity, positive = re-replication” value was -1.83%. In the case of `O=C(Nc1ccc(Cl)c(Cl)c1)N1CC=C(c2ccccc2)CC1`, the Potency is reported as 14.6 µM (active). For `O=S(=O)(NCC1CN(S(=O)(=O)c2ccc3c(c2)OCCO3)C1)c1c(F)cccc1F`, the “activity, positive = re-replication” value was -5.63%. For `CCOC(=O)c1[nH]c2c(c1-c1ccccc1)C(=O)CC(c1ccc(Cl)cc1)C2` (stereo not given), the “activity, positive = re-replication” value was 15.6%. For `O=C(COC(=O)c1ccc(F)cc1)Nc1ccc2c(c1)OCO2`, the “activity, positive = re-replication” value was -2.32%. In the case of `COc1ccc(-c2csc(-c3cccs3)n2)cc1OC`, the “activity, positive = re-replication” value is reported as 17.5%. With `CCN(C(=O)COC(=O)Cc1c(F)cccc1Cl)c1c(N)n(Cc2ccccc2)c(=O)[nH]c1=O` the “activity, positive = re-replication” value was -0.793%. With `O=C(N[C@@H](Cc1ccccc1)C(=O)OCc1ccccc1)c1nc[nH]c1C(=O)N[C@@H](Cc1ccccc1)C(=O)OCc1ccccc1` the “activity, positive = re-replication” value was 16.7%. For `COc1ccc(C2NCCCC2c2ccccc2)cc1` (stereo not given), the “activity, positive = re-replication” value was 0.784%. For `COc1cc(NC(=O)c2[nH]cnc2C(N)=O)cc(C(=O)Nc2cccc(C(F)(F)F)c2)c1`, the Potency was 7.31 µM (active). For `O=S1(=O)CSCS(=O)(=O)C1`, the “activity, positive = re-replication” value was -2.53%. With `CC1CN(C(=O)c2cc(COc3c(F)cccc3F)on2)CCN1C` (stereo not given) the “activity, positive = re-replication” value was -5.24%. In the case of `FC(F)(F)c1ccc(-c2cccc3c2C2CC3CCN2Cc2ccccc2)cc1` (stereo not given), the “activity, positive = re-replication” value is reported as 2.26%. In the case of `COc1cc(OC)cc(-c2c(C#Cc3ccsc3)c3cc(-c4ccc(SC)cc4)ccc3n2C)c1`, the “activity, positive = re-replication” value is reported as 18.3%. For `CC(=O)NC(CC(=O)Nc1ccc(S(=O)(=O)N2CCOCC2)cc1)c1ccccc1` (stereo not given), the “activity, positive = re-replication” value was 0.442%. With `Cn1c(CC(=O)NNC(=O)c2ccccc2F)nc2ccccc21` the “activity, positive = re-replication” value was -2.71%. With `COc1cc(SC)ccc1C(=O)NNC(=O)C1COc2ccccc2O1` (stereo not given) the “activity, positive = re-replication” value was 4.21%. With `S=c1[nH]nc(-c2ccco2)n1/N=C/c1ccccc1` the “activity, positive = re-replication” value was -5.89%. For `CC(C)c1ccc(C=NNc2ccc([N+](=O)[O-])cn2)cc1`, the Potency was 6.51 µM (active). With `COc1ccccc1-c1sc2ccccc2c1-c1ccc(C(C)=O)cc1` the “activity, positive = re-replication” value was 96.3%. With `OCc1ccc(-c2ccccc2)c(-c2ccccc2)c1` the Potency was 23.1 µM (active). In the case of `CCN(C(=O)COC(=O)CCOc1cccc(C)c1)c1c(N)n(Cc2ccccc2)c(=O)[nH]c1=O`, the “activity, positive = re-replication” value is reported as 0.756%. With `COc1ccc(-c2nc3n(c2Br)CCC3)cc1` the “activity, positive = re-replication” value was -5.29%. In the case of `Cc1nn(Cc2ccc(Cl)cc2)c(Cl)c1/C=N/NC(=O)c1cccnc1`, the “activity, positive = re-replication” value is reported as -11%. For `Cc1c(C(=O)N/N=C/c2ccccc2)[nH]c2c([N+](=O)[O-])cccc12`, the Potency was 4.11 µM (active). In the case of `Cc1ccc(S(=O)(=O)C2(S(=O)(=O)c3ccc(C)cc3)CCCC2)cc1`, the Potency is reported as 8.2 µM (active). For `CC1=CC(=NNS(=O)(=O)c2ccc([N+](=O)[O-])cc2)CC(C)(C)C1`, the “activity, positive = re-replication” value was 9.01%. For `CCCCN(C(=O)c1nn(C)c(=O)c2ccccc12)c1c(N)n(CCC)c(=O)[nH]c1=O`, the “activity, positive = re-replication” value was -7.2%. With `CCN(CC)C(=O)c1sc2nc(-c3ccccc3)ccc2c1N` the Potency was 23.1 µM (active). For `CC1CCCCC1NC(=O)Cn1cnc2c1c(=O)n(C)c(=O)n2C` (stereo not given), the “activity, positive = re-replication” value was -2.1%. With `O=C(NCCCN1CCOCC1)c1ccc2c(c1)N(Cc1cccc(F)c1)C(=O)c1ccccc1S2` the “activity, positive = re-replication” value was -2.53%. With `CN1CCOC1c1ccc(C2OCCN2C)cc1` (stereo not given) the “activity, positive = re-replication” value was -3.01%. For `CC(Sc1ccccc1F)C(=O)Nc1cccc(S(=O)(=O)N2CCOCC2)c1` (stereo not given), the “activity, positive = re-replication” value was 5.65%. With `CCN(CC)c1ccc(NC(=O)c2ccc(=O)[nH]c2)cc1S(=O)(=O)Nc1ccc(OC)cc1` the “activity, positive = re-replication” value was 18.9%. In the case of `CCN1CCN(C(=O)c2ccccc2N(C)S(=O)(=O)c2ccc(C)cc2)CC1`, the “activity, positive = re-replication” value is reported as -2%. With `CCCCCCc1cc2cc(-c3nnc(-c4ccccc4)o3)c(=O)oc2cc1O` the Potency was 1.46 µM (active). In the case of `O=C(Nc1ccccc1)/C(=C/c1ccc([N+](=O)[O-])cc1)NC(=O)c1ccccc1`, the “activity, positive = re-replication” value is reported as -1.1%. In the case of `COc1ccc(C(=O)NCc2ccccc2C)cc1S(=O)(=O)NC1CCCC1`, the “activity, positive = re-replication” value is reported as -4.4%. In the case of `O=C(COC(=O)c1ccc(Br)o1)NC12CC3CC(CC(C3)C1)C2`, the “activity, positive = re-replication” value is reported as 2.1%. For `CCCCc1ccc(NC(=O)CN2C(=O)NC(Cc3ccccc3)C2=O)cc1` (stereo not given), the “activity, positive = re-replication” value was -5.5%. With `O=C(CSc1cccc[n+]1[O-])c1ccc(-c2ccccc2)cc1` the Potency was 8.2 µM (active). With `CN1C(=O)c2ccc(C(=O)Nc3ccc(Br)cn3)cc2C1=O` the “activity, positive = re-replication” value was -0.877%. In the case of `O=C1CSC(=S)N1c1ccc(O)cc1`, the Potency is reported as 16.4 µM (active). In the case of `C=CC[C@@H](CC(=O)N[C@H](CO)Cc1ccccc1)C(=O)N[C@@H](COC(=O)[C@@H](CC=C)Cc1ccc(F)cc1)Cc1c[nH]c2ccccc12`, the “activity, positive = re-replication” value is reported as 3.99%. In the case of `COc1ccc2[nH]c3c(c2c1)CCN1C(=O)C(CC(=O)NCc2cccc(C(F)(F)F)c2)C[C@H](C(=O)N2CCOCC2)[C@@]31C` (stereo not given in full), the “activity, positive = re-replication” value is reported as -13.4%. In the case of `Cc1ccc(S(=O)(=O)Cc2cc(-c3ccc(Cl)cc3)no2)cc1`, the “activity, positive = re-replication” value is reported as 17.2%. For `CC1CCCCC1NCC(=O)Nc1ccccc1C(=O)Nc1ccccc1` (stereo not given), the “activity, positive = re-replication” value was 6.18%. For `Cc1ccc(S(=O)(=O)N(C)C)cc1NC(=O)C(C)OC(=O)c1ccc2ccccc2n1` (stereo not given), the “activity, positive = re-replication” value was -4.02%. In the case of `CC(C)c1cc(NCc2ccccn2)n2c(nc3ccccc32)c1C#N`, the “activity, positive = re-replication” value is reported as 14.3%. For `CC1=Nn2c(nnc2-c2ccccc2)SC1`, the “activity, positive = re-replication” value was -3.17%. With `C=CCC[C@H](Cc1ccc(F)cc1)C(=O)OC[C@H](C)NC(=O)[C@H](CC=C)CC(=O)N(CCO)Cc1ccccc1` the “activity, positive = re-replication” value was -0.934%. With `CCOC(=O)c1sc(NC(=O)CSc2ncccn2)c(C#N)c1C` the Potency was 14.6 µM (active). For `COc1ccc(Cl)cc1NC(=O)CN(C)CC(=O)Nc1ccc2c(c1)OCO2`, the “activity, positive = re-replication” value was 7.09%. For `CN(c1ccc2nc3ccccc3c(=O)n2n1)C1CCCCC1`, the “activity, positive = re-replication” value was -2.71%. In the case of `Cn1c(=O)c2c(ncn2CC(=O)N2CCN(c3ccccc3)CC2)n(C)c1=O`, the “activity, positive = re-replication” value is reported as 0.0795%.
